# Publication PMC11062922 (Nature Chemical Biology, 2023)
# Read-outs that look alike come from different tables or passages of the source.
# Experiments:
# [1] = system: FLT4; conditions: read-out: apparent Kd, n = 1
# [2] = system: IRAK4; conditions: read-out: apparent Kd, n = 1
# [3] = compound concentrations:100 nM and 1000 nM (sheet 'Lestaurtinib' of Supplementary Table 1),run:Lestaurtinib_02364_R3,Plate:MR002
# [4] = compound concentrations:100 nM and 1000 nM (sheet 'Lestaurtinib' of Supplementary Table 1),run:Lestaurtinib_02381_R1,Plate:MR004
# [5] = compound concentrations:100 nM and 1000 nM (sheet 'Lestaurtinib' of Supplementary Table 1),run:Lestaurtinib_02381_R2,Plate:MR004
# [6] = compound concentrations:100 nM and 1000 nM (sheet 'Lestaurtinib' of Supplementary Table 1),run:Lestaurtinib_02407_R2,Plate:MR005
# [7] = compound concentrations:100 nM and 1000 nM (sheet 'Lestaurtinib' of Supplementary Table 1),run:Lestaurtinib_02422_R1,Plate:MR006
# [8] = compound concentrations:100 nM and 1000 nM (sheet 'Lestaurtinib' of Supplementary Table 1),run:Lestaurtinib_02437_R2,Plate:MR007
# [9] = compound concentrations:100 nM and 1000 nM (sheet 'Lestaurtinib' of Supplementary Table 1),run:Lestaurtinib_02438_R1,Plate:MR008
substance,measurement,setting,value
Lestaurtinib,potency estimated from few doses,[1]; [3],199 nM
same,potency estimated from few doses,"[1]; compound concentrations:100 nM and 1000 nM (sheet 'Lestaurtinib' of Supplementary Table 1),run:Lestaurtinib_02367_R2,Plate:MR003",462 nM
same,potency estimated from few doses,"[1]; compound concentrations:100 nM and 1000 nM (sheet 'Lestaurtinib' of Supplementary Table 1),run:Lestaurtinib_02367_R3,Plate:MR003",74.5 nM
same,potency estimated from few doses,[1]; [4],202 nM
same,potency estimated from few doses,[1]; [5],158 nM
same,potency estimated from few doses,[1]; [6],157 nM
same,potency estimated from few doses,[1]; [7],289 nM
same,potency estimated from few doses,"[1]; compound concentrations:100 nM and 1000 nM (sheet 'Lestaurtinib' of Supplementary Table 1),run:Lestaurtinib_02422_R2,Plate:MR006",26 nM
same,potency estimated from few doses,"[1]; compound concentrations:100 nM and 1000 nM (sheet 'Lestaurtinib' of Supplementary Table 1),run:Lestaurtinib_02437_R1,Plate:MR007",520 nM
same,potency estimated from few doses,[1]; [8],1240 nM
same,potency estimated from few doses,[1]; [9],25.6 nM
same,potency estimated from few doses,"[1]; compound concentrations:100 nM and 1000 nM (sheet 'Lestaurtinib' of Supplementary Table 1),run:Lestaurtinib_02443_R3,Plate:MR009",154 nM
same,potency estimated from few doses,"[1]; compound concentrations:100 nM and 1000 nM (sheet 'Lestaurtinib' of Supplementary Table 1),run:Lestaurtinib_02473_R1,Plate:MR010",310 nM
same,potency estimated from few doses,"[1]; compound concentrations:100 nM and 1000 nM (sheet 'Lestaurtinib' of Supplementary Table 1),run:Lestaurtinib_02473_R2,Plate:MR010",316 nM
same,potency estimated from few doses,"[1]; compound concentrations:100 nM and 1000 nM (sheet 'Lestaurtinib' of Supplementary Table 1),run:Lestaurtinib_02482_R3,Plate:MR011",229 nM
same,potency estimated from few doses,"[1]; compound concentrations:100 nM and 1000 nM (sheet 'Lestaurtinib' of Supplementary Table 1),run:Lestaurtinib_02487_R2,Plate:MR012",131 nM
same,potency estimated from few doses,"[1]; compound concentrations:100 nM and 1000 nM (sheet 'Lestaurtinib' of Supplementary Table 1),run:Lestaurtinib_02566_R1,Plate:MR014",1590 nM
same,potency estimated from few doses,"[1]; compound concentrations:100 nM and 1000 nM (sheet 'Lestaurtinib' of Supplementary Table 1),run:Lestaurtinib_02566_R2,Plate:MR014",90.7 nM
same,potency estimated from few doses,"[1]; compound concentrations:100 nM and 1000 nM (sheet 'Lestaurtinib' of Supplementary Table 1),run:Lestaurtinib_02566_R3,Plate:MR014",77.7 nM
same,potency estimated from few doses,"[1]; compound concentrations:100 nM and 1000 nM (sheet 'Lestaurtinib' of Supplementary Table 1),run:Lestaurtinib_02577_R2,Plate:MR016",225 nM
same,potency estimated from few doses,"[1]; compound concentrations:100 nM and 1000 nM (sheet 'Lestaurtinib' of Supplementary Table 1),run:Lestaurtinib_02577_R3,Plate:MR016",160 nM
same,potency estimated from few doses,"[1]; compound concentrations:100 nM and 1000 nM (sheet 'Lestaurtinib' of Supplementary Table 1),run:Lestaurtinib_02584_R1,Plate:MR017",396 nM
same,potency estimated from few doses,"[1]; compound concentrations:100 nM and 1000 nM (sheet 'Lestaurtinib' of Supplementary Table 1),run:Lestaurtinib_02584_R2,Plate:MR017",124 nM
same,potency estimated from few doses,"[1]; compound concentrations:100 nM and 1000 nM (sheet 'Lestaurtinib' of Supplementary Table 1),run:Lestaurtinib_02584_R3,Plate:MR017",434 nM
same,potency estimated from few doses,"[1]; compound concentrations:100 nM and 1000 nM (sheet 'Lestaurtinib' of Supplementary Table 1),run:Lestaurtinib_02601_R1,Plate:MR018",286 nM
same,potency estimated from few doses,"[1]; compound concentrations:100 nM and 1000 nM (sheet 'Lestaurtinib' of Supplementary Table 1),run:Lestaurtinib_02601_R2,Plate:MR018",202 nM
same,potency estimated from few doses,"[1]; compound concentrations:100 nM and 1000 nM (sheet 'Lestaurtinib' of Supplementary Table 1),run:Lestaurtinib_02601_R3,Plate:MR018",86 nM
same,potency estimated from few doses,"[1]; compound concentrations:100 nM and 1000 nM (sheet 'Lestaurtinib' of Supplementary Table 1),run:Lestaurtinib_02606_R3,Plate:MR019",231 nM
same,potency estimated from few doses,"[1]; compound concentrations:100 nM and 1000 nM (sheet 'Lestaurtinib' of Supplementary Table 1),run:Lestaurtinib_02624_R1,Plate:MR020",358 nM
same,potency estimated from few doses,"[1]; compound concentrations:100 nM and 1000 nM (sheet 'Lestaurtinib' of Supplementary Table 1),run:Lestaurtinib_02624_R2,Plate:MR020",135 nM
same,potency estimated from few doses,"[1]; compound concentrations:100 nM and 1000 nM (sheet 'Lestaurtinib' of Supplementary Table 1),run:Lestaurtinib_02624_R3,Plate:MR020",359 nM
same,potency estimated from few doses,"[1]; compound concentrations:100 nM and 1000 nM (sheet 'Lestaurtinib' of Supplementary Table 1),run:Lestaurtinib_02724_R2,Plate:MR021",319 nM
same,potency estimated from few doses,"[1]; compound concentrations:100 nM and 1000 nM (sheet 'Lestaurtinib' of Supplementary Table 1),run:Lestaurtinib_02741_R2,Plate:MR023",701 nM
same,potency estimated from few doses,"[1]; compound concentrations:100 nM and 1000 nM (sheet 'Lestaurtinib' of Supplementary Table 1),run:Lestaurtinib_02748_R1,Plate:MR024",330 nM
same,potency estimated from few doses,"[1]; compound concentrations:100 nM and 1000 nM (sheet 'Lestaurtinib' of Supplementary Table 1),run:Lestaurtinib_02748_R2,Plate:MR024",521 nM
same,potency estimated from few doses,"[1]; compound concentrations:100 nM and 1000 nM (sheet 'Lestaurtinib' of Supplementary Table 1),run:Lestaurtinib_02748_R3,Plate:MR024",161 nM
same,potency estimated from few doses,"[1]; compound concentrations:100 nM and 1000 nM (sheet 'Lestaurtinib' of Supplementary Table 1),run:Lestaurtinib_02752_R1,Plate:MR025",310 nM
same,potency estimated from few doses,"[1]; compound concentrations:100 nM and 1000 nM (sheet 'Lestaurtinib' of Supplementary Table 1),run:Lestaurtinib_02752_R3,Plate:MR025",254 nM
same,potency estimated from few doses,"[1]; compound concentrations:100 nM and 1000 nM (sheet 'Lestaurtinib' of Supplementary Table 1),run:Lestaurtinib_02765_R2,Plate:MR026",162 nM
same,potency estimated from few doses,"[1]; compound concentrations:100 nM and 1000 nM (sheet 'Lestaurtinib' of Supplementary Table 1),run:Lestaurtinib_02765_R3,Plate:MR026",400 nM
same,potency estimated from few doses,"[1]; compound concentrations:100 nM and 1000 nM (sheet 'Lestaurtinib' of Supplementary Table 1),run:Lestaurtinib_02766_R1,Plate:MR027",350 nM
same,potency estimated from few doses,"[1]; compound concentrations:100 nM and 1000 nM (sheet 'Lestaurtinib' of Supplementary Table 1),run:Lestaurtinib_02766_R3,Plate:MR027",237 nM
same,potency estimated from few doses,"[1]; compound concentrations:100 nM and 1000 nM (sheet 'Lestaurtinib' of Supplementary Table 1),run:Lestaurtinib_02768_R1,Plate:MR028",180 nM
same,potency estimated from few doses,"[1]; compound concentrations:100 nM and 1000 nM (sheet 'Lestaurtinib' of Supplementary Table 1),run:Lestaurtinib_02768_R2,Plate:MR028",389 nM
same,potency estimated from few doses,"[1]; compound concentrations:100 nM and 1000 nM (sheet 'Lestaurtinib' of Supplementary Table 1),run:Lestaurtinib_02768_R3,Plate:MR028",493 nM
same,potency estimated from few doses,"[1]; compound concentrations:100 nM and 1000 nM (sheet 'Lestaurtinib' of Supplementary Table 1),run:Lestaurtinib_02795_R1,Plate:MR022",391 nM
same,potency estimated from few doses,"[1]; compound concentrations:100 nM and 1000 nM (sheet 'Lestaurtinib' of Supplementary Table 1),run:Lestaurtinib_02795_R2,Plate:MR022",229 nM
same,potency estimated from few doses,"[1]; compound concentrations:100 nM and 1000 nM (sheet 'Lestaurtinib' of Supplementary Table 1),run:Lestaurtinib_02795_R3,Plate:MR022",297 nM
same,potency estimated from few doses,"[1]; compound concentrations:100 nM and 1000 nM (sheet 'Lestaurtinib' of Supplementary Table 1),run:Lestaurtinib_02802_R1,Plate:MR029",183 nM
same,potency estimated from few doses,"[1]; compound concentrations:100 nM and 1000 nM (sheet 'Lestaurtinib' of Supplementary Table 1),run:Lestaurtinib_02896_R1,Plate:MR030",159 nM
same,potency estimated from few doses,"[1]; compound concentrations:100 nM and 1000 nM (sheet 'Lestaurtinib' of Supplementary Table 1),run:Lestaurtinib_02896_R2,Plate:MR030",151 nM
same,potency estimated from few doses,"[1]; compound concentrations:100 nM and 1000 nM (sheet 'Lestaurtinib' of Supplementary Table 1),run:Lestaurtinib_02896_R3,Plate:MR030",372 nM
same,potency estimated from few doses,"[1]; compound concentrations:100 nM and 1000 nM (sheet 'Lestaurtinib' of Supplementary Table 1),run:Lestaurtinib_03172_R3,Plate:MR031",131 nM
same,potency estimated from few doses,"[1]; compound concentrations:100 nM and 1000 nM (sheet 'Lestaurtinib' of Supplementary Table 1),run:Lestaurtinib_03252_R1,Plate:MR032",229 nM
same,potency estimated from few doses,"[1]; compound concentrations:100 nM and 1000 nM (sheet 'Lestaurtinib' of Supplementary Table 1),run:Lestaurtinib_03252_R2,Plate:MR032",76.2 nM
same,potency estimated from few doses,"[1]; compound concentrations:100 nM and 1000 nM (sheet 'Lestaurtinib' of Supplementary Table 1),run:Lestaurtinib_03260_R1,Plate:MR033",162 nM
same,potency estimated from few doses,"[1]; compound concentrations:100 nM and 1000 nM (sheet 'Lestaurtinib' of Supplementary Table 1),run:Lestaurtinib_03260_R3,Plate:MR033",388 nM
same,potency estimated from few doses,"[2]; compound concentrations:100 nM and 1000 nM (sheet 'Lestaurtinib' of Supplementary Table 1),run:Lestaurtinib_02339_R2,Plate:MR001",146 nM
same,potency estimated from few doses,"[2]; compound concentrations:100 nM and 1000 nM (sheet 'Lestaurtinib' of Supplementary Table 1),run:Lestaurtinib_02339_R3,Plate:MR001",62 nM
same,potency estimated from few doses,"[2]; compound concentrations:100 nM and 1000 nM (sheet 'Lestaurtinib' of Supplementary Table 1),run:Lestaurtinib_02364_R1,Plate:MR002",77.8 nM
same,potency estimated from few doses,[2]; [3],95 nM
same,potency estimated from few doses,[2]; [4],93.9 nM
same,potency estimated from few doses,[2]; [5],76.7 nM
same,potency estimated from few doses,"[2]; compound concentrations:100 nM and 1000 nM (sheet 'Lestaurtinib' of Supplementary Table 1),run:Lestaurtinib_02381_R3,Plate:MR004",65.8 nM
same,potency estimated from few doses,"[2]; compound concentrations:100 nM and 1000 nM (sheet 'Lestaurtinib' of Supplementary Table 1),run:Lestaurtinib_02407_R1,Plate:MR005",69.8 nM
same,potency estimated from few doses,[2]; [6],55.3 nM
same,potency estimated from few doses,"[2]; compound concentrations:100 nM and 1000 nM (sheet 'Lestaurtinib' of Supplementary Table 1),run:Lestaurtinib_02407_R3,Plate:MR005",85.3 nM
same,potency estimated from few doses,[2]; [7],136 nM
same,potency estimated from few doses,"[2]; compound concentrations:100 nM and 1000 nM (sheet 'Lestaurtinib' of Supplementary Table 1),run:Lestaurtinib_02422_R3,Plate:MR006",131 nM
same,potency estimated from few doses,[2]; [8],140 nM
same,potency estimated from few doses,[2]; [9],79.9 nM
same,potency estimated from few doses,"[2]; compound concentrations:100 nM and 1000 nM (sheet 'Lestaurtinib' of Supplementary Table 1),run:Lestaurtinib_02443_R1,Plate:MR009",113 nM
